Only some compounds are listed: those with a hit (about 2.4% of all), similar ones and a draw of the others.
Cruzain inh Det = inhibitors of Trypanosoma cruzi cruzain with detergent. P25779. purified cruzain, Z-FR-AMC fluorescence, 0.01% Triton. Potency, µM, for the others: max response, negative = inhibition, usual class: inhibitors. hit rate 0.43% among 200,000. AID 1478;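 also: plate controls were neutral wells for no effect and buffer without enzyme for full effect; nearly all actives have a fitted effect of over 40% in size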
Target sequence (P25779 123-467 limits assumed): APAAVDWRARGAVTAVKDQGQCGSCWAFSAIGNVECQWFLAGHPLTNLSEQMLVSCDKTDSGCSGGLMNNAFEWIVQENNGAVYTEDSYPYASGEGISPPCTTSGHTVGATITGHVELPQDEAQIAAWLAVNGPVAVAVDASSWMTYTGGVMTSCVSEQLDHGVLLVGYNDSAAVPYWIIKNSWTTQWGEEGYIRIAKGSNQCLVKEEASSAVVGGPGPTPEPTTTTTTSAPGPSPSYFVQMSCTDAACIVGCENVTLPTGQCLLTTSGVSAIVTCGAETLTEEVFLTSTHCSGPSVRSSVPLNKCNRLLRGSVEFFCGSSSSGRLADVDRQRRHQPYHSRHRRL
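In this qHTS format, compounds are incubated with 1.5 nM cruzain for 15 min at room temperature before 2 uM Z-FR-AMC is added. Release of AMC is followed at 360/450 nm, and progress is taken as the 60 s fluorescence difference.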
Cruzain noTriton = blocks cruzain activity in detergent-free assay; P25779; purified cruzain, Z-FR-AMC fluorescence, no detergent; Potency, µM, for inactives: max response, negative = inhibition, actives largely listed as inhibitors; hit rate 2.3% among 200,000; AID 1476;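 also: plate controls were enzyme without inhibitor for no effect and buffer without enzyme for full effect; nearly all actives have a fitted effect of over 40% in size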
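Purified cruzain at 1.5 nM, pre-incubated 15 min with compound at room temperature in 100 mM sodium acetate pH 5.5, 5 mM DTT, 0.00005% Triton X-100. Reaction started with 2 uM Z-FR-AMC; AMC fluorescence increase over 60 s gives rate.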
An asterisk follows results filed as active; ? = inconclusive. Calls follow the shape of the dose curve; as a rule, active = well fitted curve in the direction sought with a large enough effect; inconclusive = small, poorly fitted or top-dose-only effect, or another doubt; inactive = no such curve, though single readings can be large; an effect the other way counts as inactive or inconclusive. Potency is read from the fitted curve at half-maximal effect.

SMILES | Cruzain inh Det | Cruzain noTriton
O=C(NCCC1=CCCCC1)C1CCN(S(=O)(=O)c2cccc3nsnc23)CC1 | -1% | 25µM*
Cc1cccc(C)c1OCC(=O)NCC1(N2CCOCC2)CCCCC1 | -2% | 14%
CC(=O)N1CC[n+]2c(-c3ccc(Cl)cc3)csc21 | ? | -16%
Cc1ccc(Cn2c(C(=O)O)c(CNCc3ccc(OC(C)C)cc3)c3ccc(C)cc32)cc1 | -14% | ?
Brc1ccccc1-c1nnc(CSc2nncn2-c2ccccc2)o1 | 2% | -8%
CCCOc1ccc(C2c3c(-c4ccccc4O)n[nH]c3C(=O)N2CCCOCC)cc1OCC (configuration not stated) | -13% | ?
COC(=O)c1ccc(Cl)c(-c2ccc(/C=N/NC(=O)Nc3ccccc3)o2)c1 | -7% | ?
c1ccc(CNc2oc(-c3ccccc3)nc2-c2ccccc2)cc1 | -1% | -10%
CCOc1ccc(C2Nc3ccc4ccccc4c3-c3c2c(=O)oc2ccccc32)cc1 (configuration not stated) | -13% | 7.9µM*
CC(C)(C)c1ccc(C(=O)NCC(=O)OCC(=O)Nc2ccccc2[N+](=O)[O-])cc1 | -6% | 5%
CCOC(=O)c1c(-c2ccccc2)oc2ccc(NS(=O)(=O)c3ccc(C(C)C)cc3)cc12 | -3% | 20µM*
Cc1ccc(N2CC(NC(=O)c3ccc(S(=O)(=O)N4CCCC4)cc3)CC2=O)cc1 (configuration not stated) | 0% | 8%
CCCCOc1ccc(S(=O)(=O)Nc2ccc(-c3ccc(N4CCCCC4)nn3)cc2)cc1 | -5% | 32µM*
Cn1nc(C(=O)N2CCN(c3ccccc3F)CC2)c2c1-c1ccccc1SC2 | -6% | -4%
CC(=O)c1ccc(NS(=O)(=O)c2ccc(C)cc2)cc1 | 1% | 6%
COc1ccc(C(=O)c2sc3nc(C)cc(-c4cccs4)c3c2N)cc1 | -5% | ?
Cc1ccc(Cl)cc1NC(=O)Cn1nnc2sc3c(c2c1=O)CCC(C(C)(C)C)C3 (configuration not stated) | -4% | 25µM*
COc1ccc(/C=C/c2nc(C#N)c(NCCc3ccc(OC)c(OC)c3)o2)cc1OC | -20% | -8%
O=C(Nc1ccc(O)c(-c2nc3ccccc3o2)c1)C1(c2ccc(Br)cc2)CCCC1 | 0% | 5µM*
CCOc1ccc(-n2c(=O)c3c(C)c(C)sc3n(CC(=O)c3ccccc3)c2=O)cc1 | 0% | -9%
O=C(CSC1=Nc2ccccc2N=C(c2ccc(F)cc2)C1)Nc1cccc(C(F)(F)F)c1 | -4% | -7%
COc1ccc2c(c1)O[C@@H](c1ccc3c(c1)OCO3)[C@H](OC(=O)N[C@H]1CCCc3ccccc31)C2=O | -2% | -9%
Cc1ccc(-n2nc(CO)c(C(=O)NCCc3ccccc3)n2)cc1C | 0% | -9%
CCCCC[C@H](O)/C=C/[C@@H]1[C@@H](C/C=C\CCCC(=O)OC)[C@@H](O)C[C@H]1O | 25µM* | ?
O=C(Oc1ccccc1F)c1nc(SCc2ccccc2F)ncc1Cl | -1% | -4%
SMILES | Cruzain inh Det | Cruzain noTriton
CC(=O)C1=C(C)NC(SCC(=O)c2cc(Cl)ccc2Cl)=C(C#N)C1c1ccco1 (configuration not stated) | -18% | 25µM*
O=C(NC1=NCCS1)c1cc(-c2ccc(-c3ccccc3)cc2)nc2ccccc12 | -3% | 7.9µM*
O=C(O)[C@H]1[O][Sb][O][C@@H](C(=O)O)C1O (some centres not stated) | 6% | 3%
O=C(CSc1nnc(-c2c[nH]c3ccccc23)o1)N1c2ccccc2CCc2ccccc21 | 1% | ?
COc1ccccc1OCCN1CSC(=S)N(C)C1 | ? | 20µM*
Cc1ccc(C)c2nc(SCC(=O)NCc3cccs3)c(C#N)cc12 | 5% | -19%
Cc1ccc(C)c(CN2C(=O)c3ccccc3S(=O)(=O)c3ccc(C(=O)N4CCc5ccccc54)cc32)c1 | -1% | 32µM*
COc1cccc(-c2ccc3ncnc(NCc4ccc(OC)cc4OC)c3c2)c1 | -2% | 11%
CCOC(=O)c1c(NC(=O)CSc2ncnc3ccccc23)sc(C(C)=O)c1C | -3% | ?
COc1ccc(/C=N/c2c(-c3ccc(OC)cc3)nc3n2CCS3)cc1 | -8% | ?
COc1ccc(C2(N3CCN(c4cccc(C)c4C)CC3)C(=O)c3ccccc3C2=O)cc1 | 1% | -2%
CN(C)S(=O)(=O)c1cccc(-c2nn(-c3ccccc3)cc2/C=C(\C#N)c2nc3ccccc3[nH]2)c1 | -3% | ?
COc1ccc(-c2noc(Cn3c(=O)c4ccccc4n(CC(=O)Nc4cccc(C(F)(F)F)c4)c3=O)n2)cc1 | -3% | 16µM*
O=C(/C=C/c1ccccc1)NC(=S)NNC(=O)Cc1cccs1 | 6% | ?
Cc1ccc(S(=O)(=O)CCC(=O)OCC(=O)Nc2ncc(Cl)cc2Cl)cc1 | -18% | -15%
Clc1cccc(CNCCCSc2nnnn2-c2ccccc2)c1 | -1% | -10%
CC1=C(c2ccc(C(C)C)cc2)S(=O)(=O)NC1=NCc1ccccc1Br | -3% | 8%
Cc1ccc(C(=O)NC2(C(F)(F)F)N=C(c3ccccc3)N(C3CCCCC3)C2=O)cc1 (configuration not stated) | -5% | 6%
Cc1c2cnn(CC(=O)NCCc3ccccc3)c(=O)c2c(C)n1Cc1ccccc1Cl | -4% | -2%
O=C(Nc1ncc(Cc2ccccc2Cl)s1)c1ccc2c(c1)CC(c1ccccc1)OC2=O (configuration not stated) | -2% | 32µM*
Cc1c(Cc2ccccc2)c(=O)oc2c(C)c(OCC(=O)Nc3ccc(C#N)cc3)ccc12 | -8% | 13µM*
Cn1c(-c2ccc(-c3ccccc3)cc2)c[nH]c1=S | -9% | 10µM*
O=C1OCCN1C(=O)[C@H]1[C@H](c2ccccc2)C(c2cccc(Cl)c2)=NN1c1ccc(Br)cc1 | 1% | 13µM*
Cc1ccc(C(=O)N/C(=C/c2ccc(Cl)cc2)C(=O)Nc2cccc(C(=O)O)c2)cc1 | -8% | ?
COc1ccc(NCc2cc3cc4c(cc3n(CC(=O)Nc3ccc(C)cc3)c2=O)OCO4)cc1 | -6% | 20µM*
SMILES | Cruzain inh Det | Cruzain noTriton
Cc1ccc(NC(=O)c2oc3ccccc3c2NC(=O)Cc2ccccc2)cc1 | -8% | -24%
COc1cc(OC)c2c(-c3cccc(-c4ccc(O)cc4)c3)cc(=O)oc2c1 | 0% | ?
CN(C)c1ccc(CNC(=O)CCn2c(=O)c3cccn3c3ccc(F)cc32)cc1 | -1% | 16%
Cc1cccn2c(=O)c3cc(C(=O)NC(C)C)n(C)c3nc12 | -2% | ?
Cc1ccc(N2C(=O)C(Cl)=C(N3CCN(C)CC3)C2=O)c(C)c1 | -26% | ?
COc1ccc(/C=C2\CCCC3C2=NN(C(=O)COC(=O)CNC(=O)c2ccccc2)C3c2ccc(OC)cc2)cc1 (configuration not stated) | -26% | 16µM*
CCOc1ccc(NC(=O)Cn2cc(C(=O)c3ccc(OC)cc3)c(=O)c3cc4c(cc32)OCO4)cc1 | -2% | -11%
CCC1CCCCN1C(=O)c1c[nH]c2ccc(S(=O)(=O)Nc3cccc(OC)c3)cc2c1=O (configuration not stated) | -3% | -7%
CCOC(=O)C(NC(=O)NC1CCCCC1)(c1ccccc1)C(F)(F)F (configuration not stated) | 3% | 3.2µM*
Cc1ccc(NC(=O)CN2CCSc3ccc(S(=O)(=O)N4CCCC4)cc32)cc1C | -14% | -15%

Screening data (PubChem BioAssay)
